# The list is not random: actives were taken first. Their share in the collection is about 3.1%.
# VDR inh = vitamin D3 receptor (human) inhibition. P11473. VDR-SRC2-3 peptide fluorescence polarization, 2 h. Potency, µM, for the others: max response, negative = inhibition, usual class: inhibitors. actives 0.93% (n = 400,000). AID 504847; note: potency is the fitted concentration of half-maximal effect
#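 Signal is fluorescence polarization, reporting how far test compounds block the interaction of VDR with the SRC2-3 coregulator peptide after a 2 h room-temperature incubation.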
# GCN5L2 inh = inhibitors of human GCN5L2 histone acetyltransferase; Potency, µM (series often up to 58.9 µM), for the others: at the highest dose activity change, negative = inhibition, hits mostly inhibitors; actives 0.21% (n = 390,000); AID 504327; GCN5L2 HAT assay, ThioGlo1 CoA-SH fluorescence; note: potency is the fitted concentration of half-maximal effect
#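 ThioGlo1-coupled HAT assay: 20nM GCN5L2, 70uM acetyl-CoA, 75uM H3(1-25) peptide, pH 7.5. Fluorescence read at 340/540nm at start and after 20 min at room temperature.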
# PI4K2A inh = blocks human PI4K2A kinase activity; purified PI4K2A, ADP-Glo luminescence, 1 h; active compounds read low; activity change, negative = inhibition, % at 76.9 µM; Q9BTU6; actives 0.13% (n = 420,000); in the data active = activity change below about -50%; inconclusive = mostly about -30% to -49%;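 note: -100% = wells without enzyme as full effect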
# Target sequence (Q9BTU6 whole entry, looked up): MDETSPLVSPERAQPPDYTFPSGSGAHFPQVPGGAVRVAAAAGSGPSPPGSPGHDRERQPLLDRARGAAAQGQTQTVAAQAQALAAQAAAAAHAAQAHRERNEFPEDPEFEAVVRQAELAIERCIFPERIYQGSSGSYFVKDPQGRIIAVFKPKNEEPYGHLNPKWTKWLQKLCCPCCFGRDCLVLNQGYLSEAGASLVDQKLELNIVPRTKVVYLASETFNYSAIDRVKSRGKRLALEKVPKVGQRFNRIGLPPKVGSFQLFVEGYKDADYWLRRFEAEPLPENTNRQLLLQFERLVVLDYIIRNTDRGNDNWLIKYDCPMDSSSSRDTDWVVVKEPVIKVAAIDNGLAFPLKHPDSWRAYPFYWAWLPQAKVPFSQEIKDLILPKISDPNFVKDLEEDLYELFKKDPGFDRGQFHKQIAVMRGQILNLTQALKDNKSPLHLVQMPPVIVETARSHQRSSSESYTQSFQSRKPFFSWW
#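 PI4K2A activity was measured by ADP-Glo luminescence: enzyme (4 ug/mL stock) and phosphatidylinositol (1.2 mM stock) in Tris pH 7.5/MgCl2/EGTA/Triton X-100 buffer were reacted with ATP (300 microM stock) for one hour at ambient temperature.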
# GLS inh = blocks human kidney-isoform glutaminase activity; O94925; GLS enzymatic activity, qHTS titration; Potency, µM (doses to about 45.5 µM), for inactives: at the top dose activity change, negative = inhibition, usual class: inhibitors; actives 0.21% (n = 410,000); note: potency is the fitted concentration of half-maximal effect
#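 Compounds were pin-transferred onto hKGA, after which L-glutamine (1 mM solution) and a detection mix of glutamate oxidase, HRP and Amplex Red were added. Initial and 30 min RT fluorescence reads were collected.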
# PLK1 PBD inh = PLK1 (human) polo-box domain binding inhibition. Plk1 PBD binding of FITC phosphopeptide, fluorescence polarization. Potency, µM, for the others: max response, negative = inhibition, most hits filed as inhibitors. actives 2.8% (n = 360,000). AID 720504; note: potency is the fitted concentration of half-maximal effect; series mostly up to about 57 µM; nearly all actives have a fitted effect of over 65% in size
# TbPYK inh = confirmation of Trypanosoma brucei pyruvate kinase inhibitors; shares compounds with PLK1 PBD inh; actives 67% (n = 890); Potency, µM (series often up to 76.9 µM), inactives show at the top dose activity change, negative = inhibition, usual class: inhibitors; AID 720569; recombinant TbPYK, Kinase-Glo ATP luminescence; note: potency is the fitted concentration of half-maximal effect; nearly all actives have a fitted effect of over 70% in size
# TbPYK ADP-Glo = TbPYK inhibition, orthogonal confirmation; shares compounds with PLK1 PBD inh; recombinant TbPYK, ADP-Glo luminescence, 60 min; Potency, µM (top dose mostly 76.9 µM), without a hit: at the top dose activity change, negative = inhibition, hits mostly inhibitors; actives 62% (n = 890); AID 720584; note: potency is the fitted concentration of half-maximal effect; nearly all actives have a fitted effect of over 75% in size
# * = called active by the depositor; ? = inconclusive; / = not tested or not shown. Unless noted, calls come from the whole dose curve; as a rule, active = well fitted curve in the direction sought with a large enough effect; inconclusive = small, poorly fitted or top-dose-only effect, or another doubt; inactive = no such curve, though single readings can be large; an effect the other way counts as inactive or inconclusive. Unless noted, % is set by controls: 0 for no effect and ±100 for the full control effect.
SMILES,VDR inh,GCN5L2 inh,PI4K2A inh,GLS inh,PLK1 PBD inh,TbPYK inh,TbPYK ADP-Glo
Fc1cccc(Cc2c(-c3ccco3)nc3ccc(Br)cn23)c1,/,/,?,16µM*,24µM*,?,?
O=C(NCc1ccccc1)c1ccc2nc(-c3ccco3)c(-c3ccco3)nc2c1,40µM*,?,-66*,-20%,7.5µM*,18µM*,18µM*
C=CCn1c(SCC(=O)C(C)(C)C)nnc1-c1ccc(Cl)cc1,/,/,1,/,/,/,/
O=C(Cc1sc(-c2ccccc2)nc1-c1ccccc1)Nc1ccc(Cl)cc1,-5%,1%,2,3%,-2%,/,/
O=C1N(Cc2ccccc2)CC2(Br)COCOC12O (centres undefined),?,/,0,-5%,2.7µM*,1.1µM*,3.5µM*
N#Cc1ccc(N=c2ssnc2Cl)cc1,14µM*,10µM*,-6,?,1.3µM*,7.1µM*,7.9µM*
CCCNC(=O)c1ccc(C2SCC(=O)N2Cc2ccccc2)cc1 (centres undefined),-1%,4%,2,2%,-1%,/,/
CC1(C)CC(=O)C(C(c2cc([N+](=O)[O-])ccc2Cl)C2C(=O)CC(C)(C)CC2=O)C(=O)C1,-14%,/,8,-7%,-23%,/,/
CCCCCCCCCCCCC/C=C/[C@@H](O)[C@H](CO)NC(C)=O,7%,-13%,/,/,/,/,/
CC(=O)CC[C@H]1CC[C@]2(CCCN(S(=O)(=O)C3CCCCC3)C2)O1,/,/,7,/,/,/,/
Cc1ccccc1C(=O)Nc1cccc(OCc2cc(=O)n3cccc(C)c3n2)c1,1%,-1%,1,-5%,/,/,/
COc1c(Cl)cc(-c2noc(C)c2C(=O)NCc2ccc3c(c2)OCO3)cc1Cl,-16%,-2%,2,-2%,-7%,/,/
O=S(=O)(CCc1ccccc1)c1nnnn1C1CCCCC1,-3%,/,/,/,/,/,/
CC(OC(=O)C1=Cc2ccccc2OC1)C(=O)NCC1CCCO1 (centres undefined),?,/,-4,-22%,12µM*,-7%,-7%
Clc1ccc2nc(-c3ccco3)c(Cc3ccccc3)n2c1,/,/,-27,-7%,?,?,35µM*
COC(=O)c1sccc1NC(=O)Nc1ccc(F)cc1,40%,-11%,?,-5%,4%,?,-4%
COc1ccc(CCC(=O)O)c(O)c1,-23%,?,3,-22%,-5%,/,/
Cc1ccc(Nc2nnc(-c3ccc(C)c(S(=O)(=O)N4CCOCC4)c3)c3ccccc23)c(C)c1,-6%,-2%,0,0%,/,/,/
CSc1nsc(SC)c1NC(=O)N1CCCC1,-19%,1%,2,8%,-9%,?,32µM*
Cc1ccc(CN(C)C(=O)c2cc(COc3cccc(C(F)(F)F)c3)on2)o1,89µM*,-3%,3,-7%,?,13µM*,11µM*
CCCCC(=O)NC(=S)Nc1ccc(Cl)c(C(=O)O)c1,-7%,-2%,-2,5%,-12%,/,/
CC1CC=CC2C1C(=O)N(Cc1ccccc1)C2c1ccc(-c2cc3ccccc3s2)cc1F (centres undefined),-23%,/,/,/,/,/,/
O=C(Nc1ccccc1)c1nnsc1S(=O)c1ccc(Cl)cc1 (centres undefined),?,-14%,-9,?,0.47µM*,16µM*,14µM*
COc1ccc(NS(=O)(=O)c2ccc(N3CCOCC3)c(NC(=O)c3ccc(OC)cc3)c2)cc1,6%,-6%,-3,-7%,-5%,/,/
C=CCN(CC=C)c1cnn(-c2nc3ccccc3[nH]2)c(=O)c1Cl,-5%,-3%,-11,5%,-4%,/,/
SMILES,VDR inh,GCN5L2 inh,PI4K2A inh,GLS inh,PLK1 PBD inh,TbPYK inh,TbPYK ADP-Glo
FC(F)(F)c1cccc(N2CCN(c3ncnc4c3nc3n4CCCC3)CC2)c1,10%,-6%,-2,-9%,/,/,/
O=C(c1ccccc1)c1cc(Cl)ccc1N1C(=O)C=CC1=O,25µM*,?,9,?,3µM*,5µM*,10µM*
COC(=O)c1ccc(C2Nc3ccc(/C(C)=N/NC(=O)C(OC)c4ccccc4)cc3C3C=CCC32)cc1 (centres undefined),-28%,-27%,3,13%,-16%,?,?
Clc1ccc(-c2ccn[nH]2)cc1,-9%,-3%,6,-1%,-8%,/,/
O=C(O)c1ccc(NS(=O)(=O)c2ccc3c(c2)C2C=CCC2C(c2ccccc2F)N3)cc1 (centres undefined),?,?,-2,-20%,?,?,?
CC1CN2C(c3ccc([N+](=O)[O-])cc3)=CSC2=N1 (centres undefined),?,-9%,1,-22%,?,6.3µM*,13µM*
COc1ccc(N2CSC3=C(C#N)C(c4cccc(OC)c4OC)CC(=O)N3C2)cc1 (centres undefined),20µM*,?,-4,-1%,7.5µM*,1.6µM*,1.4µM*
CCSc1nc2c([nH]1)c(=O)n(C)c(=S)n2C,22µM*,/,-2,2%,3.4µM*,5µM*,10µM*
CCC(=O)/C=C1/Sc2ccccc2N1CC,?,-11%,-5,23%,27µM*,?,18µM*
c1ccc(C[n+]2csc3ccccc32)cc1,40µM*,-13%,-8,36%,3.8µM*,?,14µM*
COc1ccc(-n2c(NC(=O)c3ccc(Br)o3)c(C#N)c3nc4ccccc4nc32)cc1,/,-27%,/,/,/,/,/
O=C1OC(c2ccc3ccccc3c2O)(c2ccc3ccccc3c2O)c2ccccc21,?,/,4,11µM*,4.7µM*,13µM*,13µM*
COc1ccc(OC)c(C2NC(=O)c3sc(=S)n(-c4ccccc4)c3N2)c1 (centres undefined),89µM*,-4%,-7,2%,?,2µM*,2.5µM*
COCCn1c(=O)c(-c2ccc(OC)cc2)nc2cnc(OC)nc21,3%,-13%,/,/,/,/,/
COc1ccc(N2C3=C(CC4=C2CCCC4=O)C(=O)CCC3)cc1,-22%,-12%,-56*,-16%,21µM*,-7%,-23%
COc1ccc(C(=O)NC(=S)N2CCN(c3ccccc3O)CC2)cc1,-28%,-1%,-5,47%,-19%,/,/

# Bioassay records deposited in PubChem by National Center for Advancing Translational Sciences (NCATS).
